The full list was thinned out, with hits kept by preference.
EZH2 inh = EZH2/PRC2 methyltransferase inhibitors, primary screen, biochemical, DELFIA time-resolved fluorescence, single point. PRC2 H3K27 methylation, DELFIA TRF, 1 h. AID 651548, 2012. actives 0.35% (n = 57,000). inhibition, % at 12.5 µM;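 active means mean inhibition of replicates at least 50% and every single replicate also reaching 50%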;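 further: dimethyl H3K27 on biotinylated H3 21-44 peptide detected by antibody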
Target sequence (Q15910 whole entry, looked up): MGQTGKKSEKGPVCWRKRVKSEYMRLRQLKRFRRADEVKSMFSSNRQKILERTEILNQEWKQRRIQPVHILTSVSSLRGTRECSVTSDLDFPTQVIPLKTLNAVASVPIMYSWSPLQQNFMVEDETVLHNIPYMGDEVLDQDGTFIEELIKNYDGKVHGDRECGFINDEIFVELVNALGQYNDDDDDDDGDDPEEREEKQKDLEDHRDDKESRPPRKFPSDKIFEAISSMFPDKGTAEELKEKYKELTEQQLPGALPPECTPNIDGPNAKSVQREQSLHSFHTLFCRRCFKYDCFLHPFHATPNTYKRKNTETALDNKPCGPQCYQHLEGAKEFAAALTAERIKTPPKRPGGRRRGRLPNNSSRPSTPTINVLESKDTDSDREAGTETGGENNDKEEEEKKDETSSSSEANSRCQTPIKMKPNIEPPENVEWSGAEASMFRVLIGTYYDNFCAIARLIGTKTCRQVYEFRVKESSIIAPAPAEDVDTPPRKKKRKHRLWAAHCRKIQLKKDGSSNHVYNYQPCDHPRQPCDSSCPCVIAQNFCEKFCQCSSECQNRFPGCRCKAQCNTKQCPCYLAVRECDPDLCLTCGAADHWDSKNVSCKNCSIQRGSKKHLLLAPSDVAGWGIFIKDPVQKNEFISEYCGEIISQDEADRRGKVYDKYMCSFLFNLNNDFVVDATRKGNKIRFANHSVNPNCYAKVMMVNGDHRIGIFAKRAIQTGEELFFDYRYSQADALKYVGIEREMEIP
Of the large screens only hits and unclear results are named; the others gave an inactive call.

CN(CC(=O)Nc1ncn[nH]1)S(=O)(=O)c1ccc2ccccc2c1	none
Cc1cccc2c1N(C)C(=O)C2(O)CC(=O)c1ccco1 (centres undefined)	none
COC(=O)c1ccc(NC(=O)CSc2nnc(-c3cccc(N)c3)n2C)cc1	none
Cn1c(SCC(=O)c2ccc([N+](=O)[O-])cc2)nnc1-c1cccs1	none
O=C(Nc1ccccc1[N+](=O)[O-])c1cccc(S(=O)(=O)Nc2ccc(F)cc2)c1	none
Cc1nn(Cc2ccccc2Cl)c(C)c1NC(=O)C1CC(c2ccc(Cl)cc2)=NO1 (centres undefined)	none
O=C(N/N=C/c1ccc(B(O)O)cc1)c1ccccn1	none
Cc1ccc(NC(=O)C(C)NS(=O)(=O)c2ccc(F)cc2)cc1Cl (centres undefined)	none
COCc1cc(O)c(O)c(O)c1-c1c(COC)cc(O)c(O)c1O	EZH2 inh 88
N#Cc1c(C(F)(F)F)cc(-c2cccs2)nc1SCC(O)CN1CCSCC1 (centres undefined)	none
Nc1nnc(SCC(=O)Nc2ccc(Oc3ccccc3)cc2)s1	none
COc1ccc(C#Cc2ccc3c(c2)[C@]2(C(=O)N3)[C@H](c3ccccc3OCCO)N3[C@H](c4ccccc4)[C@H](c4ccccc4)OC(=O)[C@H]3[C@@H]2C(=O)O)cc1	EZH2 inh 59.4
O=C(Nc1ccc(Cl)cc1Cl)C1CC(=O)n2ncnc2N1 (centres undefined)	none
N#Cc1c(C(F)(F)F)cc(-c2cccs2)nc1SCC(O)COc1ccc(Cl)cc1 (centres undefined)	none
Cc1c(Cl)ccc2c(C(=O)NCCCn3cc(Br)cn3)cc(-c3ccncc3)nc12	none
CO[C@@H]1CN(C)C(=O)c2ccc(NS(=O)(=O)c3cccc(F)c3)cc2OC[C@@H](C)N(Cc2cc(F)ccc2F)C[C@@H]1C	none
CN(C)C(CC(=O)Nc1cccc(Cl)c1Cl)C(=O)O (centres undefined)	none
C[C@@H]1O[C@@H](Oc2ccc(C3Oc4cc(O)cc(O)c4C(=O)C3O)cc2O)[C@H](O)[C@H](O)[C@H]1O (some centres undefined)	EZH2 inh 97.4
Cc1cc(C)nc(NS(=O)(=O)c2ccc(NC(=O)c3ccc(-c4ccccc4)cc3)cc2)n1	EZH2 inh 55.7
Cc1ccccc1OCC(=O)Nc1cccc(NC(=O)C(C)C)c1	none
C[C@H](CO)N1C[C@H](C)[C@@H](CN(C)Cc2ccc(-c3ccccc3)cc2)Oc2ccc(NS(=O)(=O)c3cccs3)cc2C1=O	none
O=C(NO)c1cccc(C(=O)N/N=C/c2ccc(O)c(O)c2O)c1	EZH2 inh 95
COc1ccc(OC)c(NC(=O)CSc2nc3ccccc3n2C2CCCCC2)c1	none
COC(=O)c1cc(C)sc1NC(=S)Nc1cnn(C)c1C(N)=O	none
COc1ccc(C(=O)Nc2ccc(CN3C(=O)[C@]4(O[C@H](CC(=O)N5Cc6ccccc6C[C@H]5CO)[C@@H]([Si](C)(C)c5ccc(OC)cc5)[C@@H]4C)c4ccccc43)cc2)cc1	none
Cc1ccc(S(=O)(=O)NC(C)C(=O)Nc2cccc(C(F)(F)F)c2)cc1 (centres undefined)	none
CCCCCCCC/C=C/CCCCCCCC(=O)NCCO	none
Cc1ccc(N2C(=O)C3C4C=CC(CNC(=S)Nc5ccc(Br)cc5)(O4)C3C2=O)cc1 (centres undefined)	none
CN(CCCc1nc2ccccc2[nH]1)S(=O)(=O)c1ccc(Cl)cc1	none
O=C(c1cnc2ccccn12)C(F)(F)SCc1c(Cl)cccc1Cl	EZH2 inh 59
O=C(CC1(O)C(=O)N(Cc2ccccc2)c2ccc(Br)cc21)c1ccco1 (centres undefined)	none
N#Cc1ccccc1OCCCCSc1ncccn1	none
COc1cc(O)c2c(c1)OC(c1ccc(O)cc1)CC2=O (centres undefined)	none
COc1ccc(OCC(=O)Nc2ccccc2C(=O)Nc2ccccc2)cc1	none
O=C(CN1C(=O)c2ccccc2S1(=O)=O)Nc1ccccc1Br	none
COc1cc(O)c2c(=O)c(OC)c(-c3cc(O)c(OC)c(OC)c3)oc2c1	none
O=c1c(C=Nc2ccccc2)c(O)c2c(n1-c1ccccc1)CCCC2	none
CC(C)c1ccc(NC(=O)CSc2n[nH]c(-c3ccc(Cl)cc3)n2)cc1	none
O=C(Nc1ccc(S(=O)(=O)Nc2ncccn2)cc1)c1ccc(-c2ccccc2)cc1	none
COc1ccc(-c2cc(-c3cccs3)nc(SC(C(=O)O)c3ccccc3)c2C#N)cc1 (centres undefined)	EZH2 inh 72
O=C(CC(Sc1ccc(Cl)cc1)c1ccc(Cl)cc1)C1CC1 (centres undefined)	EZH2 inh 53
Clc1ccc2nc(SCc3csc(Nc4ccccc4)n3)oc2c1	none
CO[C@H](CN(C)S(=O)(=O)c1ccc(C)cc1)[C@H](C)CN(Cc1ccccc1Cl)[C@@H](C)CO	none
C[C@H](CO)N1C[C@H](C)[C@H](CN(C)Cc2ccc(-c3ccccc3)cc2)Oc2ccc(NS(=O)(=O)c3cccs3)cc2C1=O	none
COc1ccc(OC)c(NC(=O)COc2cc(C)cc(C)c2C)c1	none
CCOc1ccccc1C(=O)Nc1ccc(S(=O)(=O)Nc2nc(C)cc(C)n2)cc1	none
CC1CCC23CCC(O[C@@H]4O[C@H](CO)[C@@H](O)[C@H](O)[C@H]4O)C12C(C=O)=CC3(C)C (some centres undefined)	none
C#CCN1C(=O)C(O)(CC(=O)c2ccc(C)o2)c2ccccc21 (centres undefined)	none
COC(=O)COc1cccc(NC(=O)c2ccc(Br)cc2)c1	none
C[C@@H]1O[C@@H](O[C@H]2[C@H](Oc3cc(O)c4c(c3)O[C@H](c3ccc(O)c(O)c3)CC4=O)O[C@H](CO)[C@@H](O)[C@@H]2O)[C@H](O)[C@H](O)[C@H]1O	none
COc1cc2c(cc1NC(=O)COc1cccc(C)c1C)oc1ccccc12	none
COc1cc([N+](=O)[O-])ccc1NC(=O)c1ccccc1OCC(=O)NC(C)(C)C	none
CC1(C)CC[C@]2(C(=O)O[C@@H]3O[C@H](CO)[C@@H](O)[C@H](O)[C@H]3O)CC[C@]3(C)C(=CCC4[C@@]5(C)CC[C@H](OC6O[C@H](CO)[C@@H](O)[C@H](O[C@@H]7O[C@H](CO)[C@@H](O)[C@H](O)[C@H]7O)[C@H]6O)C(C)(C)C5CC[C@]43C)[C@@H]2C1 (some centres undefined)	none
O=C(NCCCN1CCOCC1)Nc1ccc(Cl)cc1	none
CCC(=O)N(Cc1cc2ccccc2[nH]c1=O)c1cccc(C)c1	none
CCn1c(SCC(=O)Nc2cccc3ccccc23)nnc1-c1ccco1	none
C[C@H](CO)N1C[C@H](C)[C@H](CN(C)Cc2cccc(F)c2)Oc2cc(C#CC3CC3)ccc2S1(=O)=O	EZH2 inh 84.0
Cc1ccc(NC(=O)CCCn2cc([N+](=O)[O-])cn2)cc1C	none
Cc1cc(=O)c2c(O)c3c(O)cc(O)c4c5c(O)cc(O)c6c(O)c7c(=O)cc(C)c8c1c2c(c34)c(c65)c78	EZH2 inh 64
C=CC(C)(O)CC/C=C(\C)C(=O)OCC1CCC2C(C(=O)O)=COC(OC3OC(CO)C(O)C(O)C3O)C12 (centres undefined)	none
COc1cccc(-c2cc(C(F)(F)F)n3nc(C(=O)Nc4cc(C)nn4-c4ccccc4)cc3n2)c1	none
C=CC1C(=C)CCC2C1CCC1C(C)(C(=O)O)CCCC21C (centres undefined)	none
O=C1CSC(C23CC4CC(CC(C4)C2)C3)N1 (centres undefined)	none
C/C=C1/[C@H](O[C@@H]2O[C@H](CO)[C@@H](O)[C@H](O)[C@H]2O)OC=C(C(=O)OC)[C@H]1CC(=O)OCCc1ccc(OC(=O)C[C@@H]2C(C(=O)OC)=CO[C@@H](O[C@@H]3O[C@H](CO)[C@@H](O)[C@H](O)[C@H]3O)/C2=C/C)cc1	EZH2 inh 61
O=C(NO)c1ccc(C(=O)N/N=C/c2ccccc2C(=O)O)cc1	none
C/C=C1\C(O[C@@H]2O[C@H](CO)[C@@H](O)[C@H](O)[C@H]2O)OC=C(C(=O)OC)C1CC(=O)OC[C@H]1O[C@@H](OCCc2ccc(O)cc2)[C@H](OC(=O)CC2C(C(=O)OC)=COC(O[C@@H]3O[C@H](CO)[C@@H](O)[C@H](O)[C@H]3O)/C2=C\C)[C@@H](O)[C@@H]1O (some centres undefined)	none
O=C(CSc1nc(-c2ccccc2)cc(C(F)(F)F)n1)Nc1ccc2c(c1)CCC2	none
Cc1cc(Oc2ccccc2)nc(SCCOc2ccccc2)n1	EZH2 inh 51.9
O=C(CCCCC(=O)N/N=C/c1ccccc1Br)NO	none
CC(C)c1ccc(NC(=O)CN(C)S(=O)(=O)c2ccc(F)cc2)cc1	none
COC(=O)c1c(NC(=S)Nc2cc3oc4ccccc4c3cc2OC)sc2c1CCCC2	none

Screening results from PubChem BioAssay.
